# Among all 5,500 compounds or so, about 2,000 (36%) were called active. Another 18% or so got no clear call; they are omitted. The list shows a part of the results. Values without a mark were called inactive. No stated cut-off is given here; in the data, active means normalized growth mostly below about 0.91 (no sharp cut-off); inconclusive means no clear call, values can overlap the other calls; inactive means mostly above about 0.92.
# Test: chemical genetic growth profiling, strain panel (AID 1159580);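 further: tested at 20 µM; growth read once vehicle control cultures reached saturation at 30 °C; 1 = growth at the plate median or of vehicle wells; lower values mean less growth of the strain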
# Conditions: S. cerevisiae deletion strains, growth OD
# [1] = locus YAL040C, strain CLN3, active compounds read low
# [2] = locus YCL061C, strain MRC1 (second series), active compounds read low
# [3] = locus YDR150W, strain NUM1, active compounds read low
# [4] = locus YDR363W, strain ESC2, active compounds read low
# [5] = locus YER002W, strain NOP16, active compounds read low
# [6] = locus YGR078C, strain PAC10, active compounds read low
# [7] = locus YNL175C, strain NOP13, active compounds read low
# [8] = locus YNL197C, strain WHI3, active compounds read low
# [9] = locus YNL224C, strain SQS1, active compounds read low
# [10] = locus YOR083W, strain WHI5 (second series), active compounds read low
# [11] = locus YGR229C, strain SMI1, active compounds read low
# [12] = locus YJR075W, strain HOC1, active compounds read low
# [13] = locus YPL241C, strain CIN2, active compounds read low
# [14] = locus YNL153C, strain GIM3, active compounds read low
# [15] = locus YBL105C, strain PKC1, active compounds read low
# [16] = locus YBR135W, strain CKS1, active compounds read low
# [17] = locus YBR136W, strain MEC1, active compounds read low
# [18] = locus YBR160W, strain CDC28, active compounds read low
# [19] = locus YDL017W, strain CDC7, active compounds read low
# [20] = locus YDL028C, strain MPS1, active compounds read low
# [21] = locus YDL108W, strain KIN28, active compounds read low
# [22] = locus YDL214C, strain PRR2, active compounds read low
# [23] = locus YDR052C, strain DBF4, active compounds read low
# [24] = locus YDR226W, strain ADK1, active compounds read low
# [25] = locus YDR477W, strain SNF1, active compounds read low
# [26] = locus YER123W, strain YCK3, active compounds read low
# [27] = locus YER133W, strain GLC7, active compounds read low
# [28] = locus YFR003C, strain YPI1, active compounds read low
# [29] = locus YFR019W, strain FAB1, active compounds read low
# [30] = locus YFR028C, strain CDC14, active compounds read low
# [31] = locus YGR040W, strain KSS1, active compounds read low
# [32] = locus YGR052W, strain FMP48, active compounds read low
# [33] = locus YGR092W, strain DBF2, active compounds read low
# [34] = locus YHR030C, strain SLT2, active compounds read low
# [35] = locus YHR079C, strain IRE1, active compounds read low
# [36] = locus YHR082C, strain KSP1, active compounds read low
# [37] = locus YHR205W, strain SCH9, active compounds read low
# [38] = locus YIL147C, strain SLN1, active compounds read low
# [39] = locus YJL095W, strain BCK1, active compounds read low
# [40] = locus YJL128C, strain PBS2, active compounds read low
# [41] = locus YJL157C, strain FAR1, active compounds read low
# [42] = locus YJR016C, strain ILV3, active compounds read low
# [43] = locus YJR066W, strain TOR1 (second series), active compounds read low
# [44] = locus YJR066W, strain TOR1, active compounds read low
# [45] = locus YKL048C, strain ELM1, active compounds read low
# [46] = locus YKL067W, strain YNK1, active compounds read low
# [47] = locus YKL101W, strain HSL1, active compounds read low
# [48] = locus YKL203C, strain TOR2, active compounds read low
# [49] = locus YLR113W, strain HOG1, active compounds read low
# [50] = locus YLR133W, strain CKI1, active compounds read low
# [51] = locus YLR403W, strain SFP1, active compounds read low
# [52] = locus YML070W, strain DAK1, active compounds read low
# [53] = locus YMR205C, strain PFK2 (second series), active compounds read low
# [54] = locus YNL006W, strain LST8, active compounds read low
# [55] = locus YNL020C, strain ARK1, active compounds read low
# [56] = locus YNL183C, strain NPR1, active compounds read low
# [57] = locus YNL207W, strain RIO2, active compounds read low
# [58] = locus YNL307C, strain MCK1 (second series), active compounds read low
# [59] = locus YOL136C, strain PFK27, active compounds read low
# [60] = locus YOR061W, strain CKA2, active compounds read low
# [61] = locus YOR119C, strain RIO1, active compounds read low
# [62] = locus YOR231W, strain MKK1, active compounds read low
# [63] = locus YPL031C, strain PHO85, active compounds read low
# [64] = locus YPL153C, strain RAD53, active compounds read low
# [65] = locus YPL204W, strain HRR25, active compounds read low
# [66] = locus YPL209C, strain IPL1, active compounds read low
# [67] = locus YPL256C, strain CLN2, active compounds read low
# [68] = locus YPR106W, strain ISR1, active compounds read low
# [69] = locus YPR111W, strain DBF20, active compounds read low
# [70] = strain NNK1, active compounds read low
smiles,measurement,setting,value
Ic1ccc(N2CCN(Cc3c[nH]c4ncccc34)CC2)cc1,normalized growth,[1],1
same,normalized growth,[2],0.919 (active)
same,normalized growth,[3],0.914 (active)
same,normalized growth,[4],0.956
same,normalized growth,[5],1.06
same,normalized growth,[6],0.851 (active)
same,normalized growth,"locus YMR307W, strain GAS1, active compounds read low",1.01
same,normalized growth,[7],1.01
same,normalized growth,[8],1.01
same,normalized growth,[9],1.06
same,normalized growth,[10],0.809 (active)
Clc1ccc(N2CCN(Cc3c[nH]c4ncccc34)CC2)cc1,normalized growth,[1],1.08
same,normalized growth,[2],0.969
same,normalized growth,[3],0.965
same,normalized growth,[4],0.907
same,normalized growth,[5],0.968
same,normalized growth,[6],0.975
same,normalized growth,[11],0.748 (active)
same,normalized growth,[12],0.929
same,normalized growth,[7],0.969
same,normalized growth,[8],0.974
same,normalized growth,[9],0.987
same,normalized growth,[10],0.925
same,normalized growth,"locus YPL055C, strain LGE1, active compounds read low",0.92
same,normalized growth,[13],0.992
OC1(c2ccc(Cl)cc2)CCN(Cc2c[nH]c3ccccc23)CC1,normalized growth,"locus YAL013W, strain DEP1, active compounds read low",1.01
same,normalized growth,[1],1
same,normalized growth,[2],0.999
same,normalized growth,[4],0.974
same,normalized growth,[5],1.03
same,normalized growth,[6],1.02
same,normalized growth,[11],0.979
same,normalized growth,[12],1.01
same,normalized growth,[14],1
same,normalized growth,[7],1.02
same,normalized growth,[8],1.02
same,normalized growth,[9],1.03
same,normalized growth,"locus YNL322C, strain KRE1, active compounds read low",0.993
same,normalized growth,[10],1.01
COCc1nc2c([nH]1)c(=O)n(C)c(=O)n2CC(C)C,normalized growth,[1],0.991
same,normalized growth,[2],1
same,normalized growth,[3],1
same,normalized growth,[4],0.997
same,normalized growth,[5],1.02
same,normalized growth,[6],1.01
same,normalized growth,[11],0.993
same,normalized growth,[12],0.994
same,normalized growth,[14],1.01
same,normalized growth,[7],0.999
same,normalized growth,[8],1.01
same,normalized growth,[9],1
same,normalized growth,[10],1.01
same,normalized growth,[13],1.01
Cc1ccc(Sc2c(Sc3ccc(C)cc3)c(=O)c2=O)cc1,normalized growth,"locus YAR019C, strain CDC15, active compounds read low",0.898
same,normalized growth,[15],0.982
same,normalized growth,[16],0.961
same,normalized growth,[17],0.968
same,normalized growth,[18],0.958
same,normalized growth,[19],0.971
same,normalized growth,[20],0.961
same,normalized growth,"locus YDL101C, strain DUN1, active compounds read low",0.915
same,normalized growth,[21],0.964
same,normalized growth,"locus YDL132W, strain cdc53, active compounds read low",0.936
same,normalized growth,[22],0.184 (active)
same,normalized growth,[23],0.974
same,normalized growth,[24],0.968
same,normalized growth,[25],0.226 (active)
same,normalized growth,[26],0.14 (active)
same,normalized growth,[27],0.237 (active)
same,normalized growth,"locus YFL009W, strain cdc4, active compounds read low",0.946
same,normalized growth,[28],0.969
same,normalized growth,[29],0.128 (active)
same,normalized growth,[30],0.958
same,normalized growth,[31],0.285 (active)
same,normalized growth,[32],0.228 (active)
same,normalized growth,[33],0.427 (active)
same,normalized growth,[34],0.132 (active)
same,normalized growth,[35],0.171 (active)
same,normalized growth,[36],0.155 (active)
same,normalized growth,[37],0.0561 (active)
same,normalized growth,[38],0.964
same,normalized growth,[39],0.172 (active)
same,normalized growth,[40],0.949
same,normalized growth,[41],0.168 (active)
same,normalized growth,[42],0.976
same,normalized growth,[43],0.135 (active)
same,normalized growth,[44],0.129 (active)
same,normalized growth,[45],0.599 (active)
same,normalized growth,[46],0.287 (active)
same,normalized growth,[47],0.447 (active)
same,normalized growth,"locus YKL193C, strain SDS22, active compounds read low",0.948
same,normalized growth,[48],0.551 (active)
same,normalized growth,[49],0.186 (active)
same,normalized growth,[50],0.267 (active)
same,normalized growth,[51],0.161 (active)
same,normalized growth,[52],0.135 (active)
same,normalized growth,"locus YMR001C, strain CDC5, active compounds read low",0.952
same,normalized growth,[53],0.486 (active)
same,normalized growth,"locus YMR277W, strain FCP1, active compounds read low",0.882
same,normalized growth,[54],0.949
same,normalized growth,[55],0.319 (active)
same,normalized growth,"locus YNL161W, strain CBK1, active compounds read low",0.966
same,normalized growth,[56],0.173 (active)
same,normalized growth,[57],0.973
same,normalized growth,[58],0.267 (active)
same,normalized growth,[59],0.118 (active)
same,normalized growth,[60],0.427 (active)
same,normalized growth,[61],0.636 (active)
same,normalized growth,[62],0.224 (active)
same,normalized growth,"locus YOR329C, strain SCD5, active compounds read low",0.978
same,normalized growth,[63],0.144 (active)
same,normalized growth,[64],0.178 (active)
same,normalized growth,[65],0.197 (active)
same,normalized growth,[66],0.965
same,normalized growth,[67],0.172 (active)
same,normalized growth,"locus YPR025C, strain CCL1, active compounds read low",0.957
same,normalized growth,[68],0.967
same,normalized growth,[69],0.952
same,normalized growth,[70],0.963
same,normalized growth,"strain TSCII, active compounds read low",0.914
O=c1c(Sc2ccc(Cl)cc2)c(Sc2ccc(Cl)cc2)c1=O,normalized growth,[15],0.984
same,normalized growth,[16],0.961
same,normalized growth,[17],0.978
same,normalized growth,[18],0.973
same,normalized growth,[19],0.985
same,normalized growth,[20],0.973
same,normalized growth,[21],0.967
same,normalized growth,[22],0.104 (active)
same,normalized growth,[23],0.977
same,normalized growth,[24],0.971
same,normalized growth,[25],0.136 (active)
same,normalized growth,[26],0.0987 (active)
same,normalized growth,[27],0.108 (active)
same,normalized growth,[28],0.979
same,normalized growth,[29],0.091 (active)
same,normalized growth,[30],0.968
same,normalized growth,[31],0.158 (active)
same,normalized growth,[32],0.135 (active)
same,normalized growth,[33],0.386 (active)
same,normalized growth,[34],0.128 (active)
same,normalized growth,[35],0.113 (active)
same,normalized growth,[36],0.128 (active)
same,normalized growth,[37],0.121 (active)
same,normalized growth,[38],0.971
same,normalized growth,[39],0.128 (active)
same,normalized growth,[40],0.971
same,normalized growth,[41],0.0972 (active)
same,normalized growth,[42],0.974
same,normalized growth,[43],0.0937 (active)
same,normalized growth,[44],0.124 (active)
same,normalized growth,[45],0.6 (active)
same,normalized growth,[46],0.115 (active)
same,normalized growth,[47],0.39 (active)
same,normalized growth,[48],0.432 (active)
same,normalized growth,[49],0.175 (active)
same,normalized growth,[50],0.147 (active)
same,normalized growth,[51],0.154 (active)
same,normalized growth,[52],0.0995 (active)
same,normalized growth,[53],0.241 (active)
same,normalized growth,[54],0.45 (active)
same,normalized growth,[55],0.196 (active)
same,normalized growth,[56],0.114 (active)
same,normalized growth,[57],0.973
same,normalized growth,[58],0.261 (active)
same,normalized growth,[59],0.0906 (active)
same,normalized growth,[60],0.266 (active)
same,normalized growth,[61],0.485 (active)
same,normalized growth,[62],0.142 (active)
same,normalized growth,[63],0.103 (active)
same,normalized growth,[64],0.104 (active)
same,normalized growth,[65],0.109 (active)
same,normalized growth,[66],0.985
same,normalized growth,[67],0.154 (active)
same,normalized growth,[68],0.978
same,normalized growth,[69],0.962
same,normalized growth,[70],0.98
